Bioassay records deposited in PubChem BioAssay by Columbia University Molecular Screening Center.
IL1B NFkB inh – blocks IL-1B driven NFkB nuclear translocation in HUVEC cells. HUVEC IL-1B NFkB p65 nuclear translocation imaging. inhibition, % at 2 µM. 0.43% of 94,000 active. AID 796;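 active = inhibition above about 30% together with a positive call from visual inspection of the well image, limit read from the data; inconclusive = inhibition above a set limit but visual check negative; inactive = inhibition not above a set limit, visual check negative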;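 also: nuclear over cytoplasmic p65 intensity ratio measured by imaging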
IL1B cytotox – HUVEC cytotoxicity counter-screen, IL-1B stimulated; 0.41% of 94,000 active; HUVEC cell count loss, Hoechst imaging; AID 845; cell count reduction, % at 2 µM;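 active = cell count reduction more than 3 SD above the screen-wide mean, cut at about 70% in these data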
IL1B NFkB pot – enhances IL-1B driven NFkB nuclear translocation | HUVEC IL-1B NFkB p65 nuclear translocation imaging | AID 819 | activation, % at 2 µM | 0.3% of 94,000 active;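 active = activation above 40%, about the mean plus 3 SD, also judged a hit on visual image review; inconclusive = activation above 40% but not a hit on visual review; inactive = activation not above 40% and no visual hit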;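 also: percent activation is computed from the nuclear over cytoplasmic p65 intensity ratio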
TNFa cytotox – HUVEC cytotoxicity counter-screen, TNF alpha stimulated; HUVEC TNFalpha-stimulated, Hoechst cell count, imaging; cell count reduction, % at 2 µM; 0.17% of 93,000 active; AID 848;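 active = cell count reduction exceeding the screen mean by over 5 SD, scaled to untreated wells per plate, cut at about 78% in these data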;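 also: cells counted after 24 h of TNF alpha exposure following the 1 h pretreatment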
E-sel TNF inh – blocks E-selectin expression induced by TNF alpha; inhibition, % at 2 µM; HUVEC TNFa-induced E-selectin immunofluorescence, high content; 0.71% of 120,000 active;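 active = inhibition above the batch mean plus 3 SD, and confirmed as a hit on visual image review, cut at about 43% in these data; inconclusive = passes the inhibition cutoff but fails visual image review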
VCAM1 TNFa inh – reduces TNF alpha induced VCAM1 expression in HUVEC; HUVEC TNFa-induced VCAM-1 immunofluorescence, high-content imaging; inhibition, % at 2 µM; 0.48% of 95,000 active;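 active = inhibition above the batch mean plus 3 SD, with images confirmed as a hit by eye, cut at about 37% in these data; inconclusive = inhibition above that limit but hit not confirmed in images; inactive = inhibition not above that limit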
Large screens that a line does not name were inactive. A selection: hits, their analogues and other compounds. The true share with any hit is near 1.6%.

COc1ccc2[nH]cc(CCN=C3SCC(=O)N3C)c2c1	none (no result: E-sel TNF inh)
CC(C)C(OC(=O)c1ccco1)C(=O)NC1CCCCC1 (centres undefined)	none
CS(=O)(=O)N1CCN(c2ccccc2NC(=O)c2ccc3ccccc3c2)CC1	none
CCOc1cc(NC(=O)c2ccco2)c(OCC)cc1NC(=O)CCC(=O)NCc1cccnc1	TNFa cytotox 100, VCAM1 TNFa inh inconclusive
CCOC(=O)Nc1nc(-c2ccc(Cl)cc2Cl)cs1	none (no result: IL1B NFkB inh, IL1B cytotox, IL1B NFkB pot, TNFa cytotox, VCAM1 TNFa inh)
Cc1ccc(-n2c(=O)c3c4c(sc3n(Cc3cc(=O)n5ccccc5n3)c2=O)CCC4)cc1C	E-sel TNF inh 90 (no result: IL1B NFkB inh, IL1B cytotox, IL1B NFkB pot, TNFa cytotox, VCAM1 TNFa inh)
CCc1ccc(NC(=O)Cn2nc(C(F)(F)F)c3c2CCC3)cc1	none
COC(=O)C(O)(CC(=O)Nc1ccc(Cl)cc1F)C(F)(F)F (centres undefined)	IL1B NFkB inh 32
CCn1c2ccccc2c2cc(NC(=O)c3cc(OC)c(OC)c(OC)c3)ccc21	VCAM1 TNFa inh 95
CCOC(=O)c1cccc(NC(=O)C2CCN(S(=O)(=O)c3cccs3)CC2)c1	none
CCn1c(SCC(=O)N2CCN(c3cccc(Cl)c3)CC2)nc2ccccc2c1=O	VCAM1 TNFa inh 96.1
O=C(Cn1nnc2ccccc21)N/N=C\C=C\c1ccccc1	IL1B cytotox 88
CCn1c2ccccc2c2cc(NC(=O)c3cc(OC)cc(OC)c3)ccc21	none (no result: IL1B NFkB inh, IL1B cytotox, IL1B NFkB pot, TNFa cytotox, VCAM1 TNFa inh)
Cc1ccc(NCCC#N)cc1C	none (no result: IL1B NFkB inh, IL1B cytotox, IL1B NFkB pot, TNFa cytotox, VCAM1 TNFa inh)
COc1ccc(CCNS(=O)(=O)c2ccc(N3CCCC3=O)cc2)cc1	none
COc1ccc([N+](=O)[O-])cc1NC(=O)Nc1ccccc1	none (no result: IL1B NFkB inh, IL1B cytotox, IL1B NFkB pot, TNFa cytotox, VCAM1 TNFa inh)
COCCNC(=S)NNc1ccccc1[N+](=O)[O-]	none (no result: IL1B NFkB inh, IL1B cytotox, IL1B NFkB pot, TNFa cytotox, VCAM1 TNFa inh)
O=C(C1CCN(S(=O)(=O)N2CCCCC2)CC1)N1CCCCC1	none (no result: IL1B NFkB inh, IL1B cytotox, IL1B NFkB pot, TNFa cytotox, VCAM1 TNFa inh)
CCOc1ccccc1NC(=O)C1CCN(C(=O)Cc2ccccc2)CC1	none (no result: IL1B NFkB inh, IL1B cytotox, IL1B NFkB pot, TNFa cytotox, VCAM1 TNFa inh)
CCOC(=O)c1ccc(NC(=O)CCNc2c(N3CCCC3)c(=O)c2=O)cc1	VCAM1 TNFa inh 69.6
OCCN=C1CCCc2c1[nH]c1ccc(Br)cc21	VCAM1 TNFa inh 92 (no result: E-sel TNF inh)
Cc1cccc(C)c1OCC(=O)Nc1oc(-c2ccccc2)c(-c2ccccc2)c1C#N	IL1B NFkB inh 49
COc1ccc(CNC(=O)Cn2nc(C(F)(F)F)c3c2CCC3)cc1	IL1B NFkB inh 35, IL1B cytotox 94
N#C/C(=C(/O)CN1C(=O)c2ccccc2C1=O)c1nc2ccccc2[nH]1	IL1B cytotox 80
Cc1noc(NS(=O)(=O)c2ccc(NC(=O)CSc3nc4ccccc4s3)cc2)c1C	IL1B cytotox 74
COc1ccc(C(=O)NCc2nnc(SCC(=O)N3CCC(C)CC3)o2)cc1	none (no result: IL1B NFkB inh, IL1B cytotox, IL1B NFkB pot, TNFa cytotox, VCAM1 TNFa inh)
COc1ccc(CCNC(=O)CN2C(=O)c3ccccc3C2=O)cc1	none
COc1ccc(C)cc1NC(=O)CN1CCN(C/C=C/c2ccccc2)CC1	none
Cc1c(Cl)cnc(NC(=O)COC(=O)c2nn(C)c(=O)c3ccccc23)c1Cl	E-sel TNF inh 64.3 (no result: IL1B NFkB inh, IL1B cytotox, IL1B NFkB pot, TNFa cytotox, VCAM1 TNFa inh)
CCCn1c(=O)c(C(=O)NCc2ccco2)c(O)c2ccccc21	none (no result: IL1B NFkB inh, IL1B cytotox, IL1B NFkB pot, TNFa cytotox, VCAM1 TNFa inh)
CC1=CC(=O)C=C(C)C1=NOc1ccccc1[N+](=O)[O-]	none (no result: IL1B NFkB inh, IL1B cytotox, IL1B NFkB pot, TNFa cytotox, VCAM1 TNFa inh)
CCN1C(=O)CSC1=NC12CC3CC(CC(C3)C1)C2	VCAM1 TNFa inh 96.4
CCOC(=O)c1ccc(NC(=O)COC(=O)Cc2csc(-c3ccccc3)n2)cc1	none (no result: IL1B NFkB inh, IL1B cytotox, IL1B NFkB pot, TNFa cytotox, VCAM1 TNFa inh)
COc1cccc(COc2nc3c(c(=O)n(C)c(=O)n3C)n2C)c1	IL1B NFkB inh 38
CCOC(=O)c1cnn(-c2nc3c(C)cccc3s2)c1C(F)(F)F	none
COc1ccc(C2C3=C(CC(C)(C)CC3=O)Nc3c2c(=O)[nH]c(=O)n3Cc2ccccc2)cc1OC (centres undefined)	none
Fc1cc2ncn(Cc3ccccc3)c2cc1F	none
CCOC(=O)c1sc(NC(=O)CSc2nc3c(cc2C#N)CCC3)c(C#N)c1C	VCAM1 TNFa inh 86
CCN(CC)CCCC(C)NC(=O)c1cccc(S(=O)(=O)N2CCc3ccccc32)c1 (centres undefined)	none (no result: IL1B NFkB inh, IL1B cytotox, IL1B NFkB pot, TNFa cytotox, VCAM1 TNFa inh)
COc1ccc(C2=NN(C)C(=NCc3ccccc3)SC2)cc1	IL1B NFkB inh 36
CCC(C)Sc1nc(O)cc(=O)[nH]1 (centres undefined)	TNFa cytotox 78 (no result: E-sel TNF inh)
O=C(NNC(=S)Nc1ccc(Cl)cc1Cl)c1ccc(N2CCOCC2)c([N+](=O)[O-])c1	none (no result: IL1B NFkB inh, IL1B cytotox, IL1B NFkB pot, TNFa cytotox, VCAM1 TNFa inh)
